PubChem BioAssay (EPA / NIEHS)
Activity calls are given as the source filed them. How the source made its calls: active means hit-call score of the fitted dose curve at least 0.9, where 1 is the maximum; inactive means score below 0.9.

Read-out: Insulin Like Growth Factor 1 (IGF1), IGF1 (gene 3479)
Assay: LTEA_HepaRG_IGF1: Life Technologies and Expression Analysis (LTEA) Assay for Insulin Like Growth Factor 1 (IGF1) using HepaRG (AID 2283506)
Conditions: mRNA level, 48 h; actives raise or lower the signal
Outline: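 Endpoint: IGF1 mRNA change by qRT-PCR, housekeeping-normalized, fitted bidirectionally relative to 0.5% DMSO vehicle. Human HepaRG cells were treated 48 h in serum-free induction medium, eight half-log concentrations topping at 100 uM.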

| Structure (SMILES) | outcome | AC50 |
| --- | --- | --- |
| COC(=O)CCCCC(=O)OC | inactive |  |
| CC(C)CCCCCCOC(=O)CCCCC(=O)OCCCCCCC(C)C | inactive |  |
| O=c1c(-c2ccc(O)cc2)coc2cc(O)ccc12 | inactive |  |
| CCCCCCC(=O)O | inactive |  |
| CC1=C(/C=C/C(C)=C/C=C/C(C)=C/C(=O)O)C(C)(C)CCC1 |  | 31.8 µM (active) |
| CC#C[C@]1(O)CC[C@H]2[C@@H]3CCC4=CC(=O)CCC4=C3[C@@H](c3ccc(N(C)C)cc3)C[C@@]21C |  | 68.4 µM (active) |
| CC(=O)CC(C)(C)O | inactive |  |
| CC(C)(C)CC(C)(C)c1ccc(O)c(-n2nc3ccccc3n2)c1 |  | 50 µM (active) |
| CCC(C)(C)C1CCC(O)CC1 (centres undefined) | inactive |  |
